Test results taken from PubChem BioAssay.
For part of these data: Results with a measured potency or affinity are listed apart. The source made the active and inactive calls.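 The calls were made as follows, unless noted: active = dose curve with midpoint inside tested range, moderate steepness, plateau gap beyond fit error, low compound glow and bead-link interference; inactive = the rest.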

Key:
[1] = biological target: Cell division control protein 42 homolog (Homo sapiens) (UniProt P60953); assay: inhibition of fluorescent GTP binding to constitutively active Cdc42 – biochemical, multiplex bead flow cytometry, Bodipy-FL-GTP, dose response (AID 1333;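 active = fitted half-maximal concentration within the tested dose range, moderate curve steepness, a statistically real signal drop, and little compound fluorescence or tag-binding interference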)
[2] = biological target: Cell division control protein 42 homolog (Homo sapiens) (UniProt P60953); assay: inhibition of fluorescent GTP binding to wildtype Cdc42 – biochemical, multiplex bead flow cytometry, Bodipy-FL-GTP, dose response (AID 1334;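 active = fitted half-maximal concentration within the tested range, moderate curve steepness, significant signal drop, and little compound fluorescence or bead-linkage interference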); settings: bead-based flow cytometry, Bodipy-FL-GTP binding to GST-Cdc42; at 100 µM (top of the series) unless noted
[3] = biological target: GTPase HRas (Homo sapiens) (UniProt P01112); assay: Ras wt fluorescent GTP loading blockade – biochemical, wildtype, multiplex bead flow cytometry, dose response (AID 1335;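 active = fitted half-maximal concentration within 10 nM to 100 µM, steepness 0.5 to 2, significant signal drop, low assay interference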); settings: bead-based flow cytometry, Bodipy-GTP binding to GST-Ras; at 100 µM (top of the series) unless noted
[4] = test system: Ras-related protein Rab-7a (dog), GTP binding; assay: blockers of fluorescent GTP binding to Rab7 – biochemical, wildtype, multiplex bead flow cytometry, dose response (AID 1336; call rule not given here)
[5] = biological target: Ras-related C3 botulinum toxin substrate 1 (Homo sapiens) (UniProt P63000); assay: inhibition of wildtype Rac1 nucleotide loading – biochemical, multiplex bead flow cytometry, dose response (AID 1340); settings: GST-Rac1 beads, Bodipy-FL-GTP binding; at 100 µM (top of the series) unless noted
[6] = biological target: GTPase HRas (Homo sapiens) (UniProt P01112); assay: blockade of GTP loading onto mutant Ras – biochemical, activated mutant, multiplex bead flow cytometry, dose response (AID 1341;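 active = dose-response curve with midpoint inside the tested range, moderate steepness, significant amplitude and little compound fluorescence or bead-attachment interference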;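 also: GST-tagged constitutively activated Ras mutant immobilized on beads and multiplexed with other GTPases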)

Sequence of GTPase HRas (Homo sapiens) (P01112 whole entry, looked up): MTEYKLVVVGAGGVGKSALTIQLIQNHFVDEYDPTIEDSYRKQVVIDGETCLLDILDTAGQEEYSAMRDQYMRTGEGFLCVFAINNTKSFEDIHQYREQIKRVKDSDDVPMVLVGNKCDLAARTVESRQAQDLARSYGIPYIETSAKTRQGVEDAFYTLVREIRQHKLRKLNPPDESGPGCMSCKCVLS
Sequence of Cell division control protein 42 homolog (Homo sapiens) (P60953 whole entry, looked up): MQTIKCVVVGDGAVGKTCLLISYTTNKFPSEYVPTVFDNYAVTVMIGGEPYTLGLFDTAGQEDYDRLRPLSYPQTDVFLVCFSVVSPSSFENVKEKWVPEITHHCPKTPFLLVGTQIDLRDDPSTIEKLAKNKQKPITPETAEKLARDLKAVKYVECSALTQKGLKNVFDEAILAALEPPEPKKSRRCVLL

Structure (SMILES) | outcome [1] | fluorescence, percent of control (lower = inhibition) [2] [%] | GTP binding, percent of control [3] [%] | outcome [4] | GTP binding signal, raw median fluorescence (lower = inhibition) (MCF (arbitrary fluorescence units)) [5] | outcome [6]
O=C(O)c1ccc(CNCc2cccc(Cl)c2)s1 | inactive | 61.3 | 85.1 | inactive | 32.6 | inactive
O=S(=O)(Nc1cccc(-c2cn3cccnc3n2)c1)c1ccc(F)cc1 | inactive | 36.5 | 46 | inactive | 0 | inactive
Cc1ccc(C2C(C#N)C(C#N)N3CCCN23)cc1 (stereo not given) | inactive | 99.2 | 156 | inactive | 200 | inactive
C=CCN1C(=O)/C(=C/C=C2/N(CC)c3ccc(S(=O)(=O)N(C)C)cc3N2CC)SC1=S | inactive | 56.2 | 88.4 | inactive | 215 | inactive
COc1cc(/C=N/Nc2nn3cnnc3c3ccccc23)ccc1O | inactive | 50.3 | 122 | inactive | 90.4 | inactive
CCOC(=O)c1cccnc1SCCc1ccccc1 | inactive | 125 | 155 | inactive | 95.5 | inactive
CCOc1cc(C2c3c(-c4ccccc4)n[nH]c3C(=O)N2c2ccc(C(=O)O)cc2)ccc1O (stereo not given) | inactive | 29 | 79.3 | inactive | 95.9 | inactive
O=C(O)CC/C(=C\c1ccc(N2CCCC2)c([N+](=O)[O-])c1)c1nc2ccccc2s1 | inactive | 34.4 | 81.8 | inactive | 244 | inactive
O=C(Nc1nc(-c2ccc(S(=O)(=O)N3CCCC3)cc2)cs1)c1cccs1 | inactive | 83.9 | 135 | inactive | 164 | inactive
Cc1ccc2c(c1)c1nnc(SCC(=O)Nc3cccc(Cl)c3C)nc1n2CC(=O)O | inactive | 35.2 | 80.1 | inactive | 245 | inactive
NC1=NC(=O)/C(=C\c2ccc(O)c([N+](=O)[O-])c2)S1 | inactive | 26.8 | 58.3 | inactive | 116 | inactive
OCCC1CN(Cc2ccccc2O)CCN1CCc1ccccc1 (stereo not given) | inactive | 34.2 | 82.7 | inactive | 255 | inactive
Cc1ccc(Sc2c(C)nn(C(=O)C3CC3)c2C)cc1 | inactive | 28.8 | 78.5 | inactive | 236 | inactive
COc1ccc(OC)c(/C=N/NC(=O)c2ccc(Cn3cc([N+](=O)[O-])cn3)o2)c1 | inactive | 30.5 | 66.3 | inactive | 159 | inactive
NC(=O)NOCc1ncc(C(F)(F)F)cc1Cl | inactive | 36.2 | 81.2 | inactive | 274 | inactive
COc1cccc(Nc2c(F)c(F)c(F)c(F)c2C(=O)O)c1 | inactive | 53.4 | 60.7 | inactive | 0 | inactive
Cc1ccc(CS(=O)(=O)c2ccccc2-c2nnc(-c3ccc(Cl)cc3)o2)cc1 | inactive | 88.2 | 156 | inactive | 181 | inactive
O=c1n(Cc2ccc(Cl)cc2)c2sc3c(c2c2ncnn12)CCCC3 | inactive | 78.9 | 126 | inactive | 146 | inactive
Cc1ccc(Nc2cc(C(=O)O)c3ccccc3n2)cc1C | inactive | 60.9 | 84.7 | inactive | 31.9 | inactive
O=C(/C=C/c1c(Cl)nc2ccccn12)N1CCCCC1 | inactive | 33.3 | 80.9 | inactive | 245 | inactive

Structure (SMILES) | outcome [1] | fluorescence, percent of control (lower = inhibition) [2] [%] | GTP binding, percent of control [3] [%] | outcome [4] | GTP binding signal, raw median fluorescence (lower = inhibition) (MCF (arbitrary fluorescence units)) [5] | outcome [6]
Cc1ccc(Cc2cnc(NC(=O)/C(C#N)=C/c3ccc(-c4ccc([N+](=O)[O-])cc4)o3)s2)cc1 | inactive | 28.5 | 75.1 | inactive | 223 | inactive
CCC(C)(C)c1ccc(OCCCC[n+]2ccccc2)c(C(C)(C)CC)c1 | inactive | 32.7 | 78.7 | inactive | 278 | inactive
COCc1cc(C)nc(N/N=C/c2ccc(-c3ccc(C(=O)O)c(Cl)c3)o2)c1C#N | inactive | 30.6 | 74.4 | inactive | 180 | inactive
O=S(=O)(Nc1ncn[nH]1)c1ccc2ccccc2c1 | inactive | 62.3 | 70.5 | inactive | 224 | inactive
Cc1ccc(COc2ccsc2C(=O)O)cc1 | inactive | 99.7 | 115 | inactive | 82.4 | inactive
CS(=O)(=O)Nc1ccc(Br)cc1C(=O)c1ccccc1 | inactive | 46.4 | 59 | inactive | 205 | inactive
Cc1nc2c(-c3ccc(Cl)cc3)c(C)[nH]n2c(=O)c1Cc1ccccc1 | inactive | 34.5 | 75.9 | inactive | 158 | inactive
CCCOc1ccc(C(CC(=O)O)NC(=O)c2sc3ccccc3c2Cl)cc1 (stereo not given) | inactive | 28.6 | 78.9 | inactive | 258 | inactive
Cc1ccc(/C(N)=N/OC(=O)CCC2CCCCC2)cc1 | inactive | 80.5 | 154 | inactive | 180 | inactive
Oc1ccc(C2=Nn3c(nnc3-c3ccco3)SC2)cc1O | inactive | 25.1 | 35.2 | inactive | 0 | inactive
COc1ccccc1Oc1ccccc1C(=O)O | inactive | 100 | 239 | inactive | 271 | inactive
CC1CN(C(=O)c2cccc(S(=O)(=O)Nc3cc(Cl)ccc3Cl)c2)CC(C)O1 (stereo not given) | inactive | 26.5 | 65.8 | inactive | 168 | inactive
Cn1nc(C(=O)Nc2cccnc2)c2ccccc2c1=O | inactive | 49 | 111 | inactive | 135 | inactive
Cc1cc2[nH]c3c(c[n+](C)c4ccccc34)c2cc1C | inactive | 35.5 | 78.4 | inactive | 253 | inactive
CC(=O)Nc1ccc(NC(=O)CCn2nnc3ccccc32)cc1 | inactive | 35.7 | 81.1 | inactive | 251 | inactive
O=C(c1cccnc1SCCc1ccccc1)N1CCOCC1 | inactive | 77.3 | 101 | inactive | 64.8 | inactive
COc1ccc(OCc2oc3ccc(OC)cc3c2C(=O)O)cc1 | inactive | 53.9 | 82.7 | inactive | 28.2 | inactive
Clc1ccccc1-c1ccc(/C=N/Nc2nncc(-c3ccccc3)n2)o1 | inactive | 39 | 89.5 | inactive | 220 | inactive
O=C(COC(=O)/C=C/c1cccc([N+](=O)[O-])c1)NCc1ccc2c(c1)OCO2 | inactive | 34.8 | 82.9 | inactive | 254 | inactive
COc1ccccc1OCCn1cc(C(=O)O)c2cc(C)ccc21 | inactive | 62.1 | 212 | inactive | 57.3 | inactive

Structure (SMILES) | outcome [1] | fluorescence, percent of control (lower = inhibition) [2] [%] | GTP binding, percent of control [3] [%] | outcome [4] | GTP binding signal, raw median fluorescence (lower = inhibition) (MCF (arbitrary fluorescence units)) [5] | outcome [6]
CCN(CC)c1ccc(-c2nn3c(-c4cccnc4)nnc3s2)cc1 | inactive | 72.7 | 46.9 | inactive | 126 | inactive
C=CCc1ccc(OCc2ccc(C(=O)O)o2)c(OC)c1 | inactive | 58.9 | 86.5 | inactive | 31.4 | inactive
CCN(CC)S(=O)(=O)c1cc([N+](=O)[O-])ccc1N=Nc1c(O)[nH]c2ccccc12 | inactive | 82.9 | 87.4 | inactive | 351 | inactive
O=S(=O)(Nc1cc(Sc2ncn[nH]2)c(O)c2ccccc12)c1ccccc1 | inactive | 31.4 | 71.9 | inactive | 155 | inactive
CCn1cc(C(=O)OCC(=O)c2cc(C)n(-c3cccc(C(F)(F)F)c3)c2C)c(=O)c2ccc(C)nc21 | inactive | 37.1 | 57.8 | inactive | 137 | inactive
COc1ccc(S(=O)(=O)n2oc(=O)cc2-c2ccccc2)cc1 | inactive | 42.2 | 90.8 | inactive | 248 | inactive
Cn1nnc(NC(=S)NC(=O)c2ccc(-c3ccc(Br)cc3)o2)n1 | inactive | 30.7 | 75.4 | inactive | 132 | inactive
O=S(=O)(Cc1ccc(Cl)cc1)c1ccccc1-c1nnc(-c2ccccc2)o1 | inactive | 104 | 196 | inactive | 207 | inactive
COC(CNC(=O)C1CCCN1C(=O)OCc1ccccc1)OC (stereo not given) | inactive | 46.2 | 90.5 | inactive | 333 | inactive
COc1cccc(OCc2c(C)cccc2C)c1C(=O)O | inactive | 56.5 | 209 | inactive | 52.5 | inactive
O=C(COC(=O)C1(c2ccccc2F)CCCC1)Nc1ncc(C(F)(F)F)cc1Cl | inactive | 47.6 | 60.4 | inactive | 194 | inactive
Cc1ccc(OCc2ccc(C(=O)O)o2)cc1C | inactive | 61.7 | 90.6 | inactive | 34.8 | inactive
Cc1c(CCC(=O)O)c(=O)oc2cc3occ(-c4ccc(F)cc4)c3cc12 | inactive | 29.1 | 72.6 | inactive | 160 | inactive
Cc1cc(C(F)F)n2nc(C(=O)Nc3ccc(S(=O)(=O)NC45CC6CC(CC(C6)C4)C5)cc3)nc2n1 | inactive | 35 | 82.9 | inactive | 254 | inactive
O=c1c2ccc([N+](=O)[O-])cc2ncn1Cc1ccccc1C(F)(F)F | inactive | 34.8 | 72.7 | inactive | 141 | inactive
Cc1ccc(-n2c(SCc3cc(=O)n4ccsc4n3)nnc2-c2cccnc2)c(C)c1 | inactive | 79.6 | 157 | inactive | 178 | inactive
COc1ccccc1OCCn1cc(C(=O)O)c2cc(Cl)ccc21 | inactive | 55.3 | 204 | inactive | 57.7 | inactive
CCOc1cc(/C=N/NC(=O)c2cc(-c3cccnc3)nc3ccccc23)ccc1O | inactive | 33.8 | 80.2 | inactive | 188 | inactive
O=C1CC(c2ccc(F)cc2)Sc2ccccc2N1 (stereo not given) | inactive | 101 | 170 | inactive | 207 | inactive
Cc1nc2c(ccc3nc(NC(=O)c4ccc(S(=O)(=O)N(C)C)cc4)sc32)s1 | inactive | 79.8 | 151 | inactive | 159 | inactive
